These results are taken from PubChem BioAssay (NCI).

Common to all, as to assay: NCI-60 one-dose screen, 48 h (100 = growth as untreated, 0 = no growth, -100 = all killed)
For one test, the system named is NCI-H23 lung. The conditions noted are these: 10 µM unless noted.
A further test deals with NCI-H226 lung. The conditions noted are these: 10 µM unless noted.
For a further test, the system named is NCI-H322M lung. The conditions noted are these: 10 µM unless noted.
Another test relates to NCI-H460 lung. Conditions: 10 µM unless noted.
The next test relates to HOP-92 NSCLC. Conditions: 10 µM.
In a further test the test system is NCI-H522 lung. Conditions: 10 µM.
The next test relates to A549/ATCC NSCLC. Conditions: 10 µM unless noted.
In another test the test system is COLO 205 colon. Conditions: 10 µM unless noted.
A further test has as its system 786-0 renal. Conditions: 10 µM unless noted.

Molecules are shown by their SMILES. The panel holds about 83,000 compounds, 20% with a hit somewhere; the sample as a whole holds those more often.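 How to read the values: 0–100, growth inhibition (40 = 60% inhibited); 0, no net growth; -100 to 0, cell death (-40 = 40% of starting cells died; -100 = all dead).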 A number with no mark means an inactive call. The source made the active and inactive calls. The calls were made as follows: active = growth percent below 10; inactive = the rest.

In the case of `CC(=O)OC1CC2C3CCC4C[C@@H](NC(=O)C=C(C)C)CC[C@]4(C)C3CC[C@]2(C)[C@H]1C(C)N(C)C` (stereo partly specified), the growth was 40.6% in the test on NCI-H23 lung; 30.5% in the test with NCI-H226 lung; -2.28% (active) with NCI-H322M lung; -39.9% (active) in the test with NCI-H460 lung; -36.2% (active) with HOP-92 NSCLC; 61.2% in the test with NCI-H522 lung. In addition, the values for the growth in the test on A549/ATCC NSCLC and in the test on COLO 205 colon were 11.6% and -84% (active), respectively.

Regarding `O=C1OC(c2ccc(-c3ccccc3)cc2)=C/C1=C/c1c2ccccc2cc2ccccc12`, the growth in the test with NCI-H23 lung was 99.4%; with NCI-H226 lung, 78.5%; with NCI-H322M lung it was 113%; in the test on NCI-H460 lung, 94.5%; in the test on HOP-92 NSCLC it was 79.2%; with NCI-H522 lung it was 109%. Besides, the growth in the test with A549/ATCC NSCLC was 25.8%; with COLO 205 colon it was 101%.

In the case of `Cc1[nH]n(C(=S)Nc2nc3cc(Cl)c(F)cc3s2)c(=O)c1N=Nc1ccc(F)c(Cl)c1`, the growth was 97.4% with NCI-H23 lung; 95.7% in the test on NCI-H226 lung; 119% in the test with NCI-H322M lung; 106% in the test with NCI-H460 lung; 71.2% with HOP-92 NSCLC; 123% with NCI-H522 lung. In addition, the growth in the test with A549/ATCC NSCLC was 40.1%; in the test with COLO 205 colon it was 109%.

Turning to `COc1ccc(/C=C(/C(=O)N2CCN(c3ccc(C)cc3)CC2)c2cc(OC)c(OC)c(OC)c2)cc1N`, the growth in the test with NCI-H23 lung is 38.1%; in the test on NCI-H226 lung, 98.3%; in the test with NCI-H322M lung, 43.7%; in the test with HOP-92 NSCLC, 17.6%; with NCI-H522 lung, -12.8% (active); in the test with A549/ATCC NSCLC it was 23.1%. Besides, the growth in the test on 786-0 renal is 18.5%; in the test on COLO 205 colon, -43.9% (active).

For the compound `Brc1c(-c2ccncc2)nc2n1CCS2`, the growth in the test with NCI-H23 lung was 113%; in the test with NCI-H226 lung it was 93.4%; in the test on NCI-H322M lung, 107%; in the test with HOP-92 NSCLC, 73.9%; in the test with NCI-H522 lung, 76.5%; with A549/ATCC NSCLC it was 94.1%. In addition, the growth in the test on 786-0 renal was 26.3%; in the test with COLO 205 colon, 120%.

On to `COc1cc2cc3cc4cc(OC)c(OC)cc4c(C)[n+]3cc2cc1OC` (tested in a mixture with another compound), for which the growth was 89% in the test with NCI-H23 lung; 80% in the test on NCI-H226 lung; 89.8% in the test with NCI-H322M lung; 89.1% in the test with NCI-H460 lung; 143% with HOP-92 NSCLC; 56.4% with NCI-H522 lung. Further, in the test on 786-0 renal, the growth was 66.5%.

Take `Clc1ccc(N/N=C/c2ccccn2)nc1`: the growth is 6.51% (active) with NCI-H23 lung; -12.3% (active) with NCI-H226 lung; 23.6% with NCI-H322M lung; 39.7% with HOP-92 NSCLC; 37.5% with NCI-H522 lung; 11.2% with A549/ATCC NSCLC. Also, the growth in the test on 786-0 renal is 7.14% (active); in the test on COLO 205 colon, 13.6%.

`C/C(=N\Nc1ccc(Cl)cn1)c1ccc2ccccc2n1`: the growth in the test with NCI-H23 lung was 21%; in the test with NCI-H226 lung it was -5.19% (active); in the test with NCI-H322M lung it was 16.4%; in the test with HOP-92 NSCLC, 34.4%; in the test with NCI-H522 lung it was 11.9%; with A549/ATCC NSCLC, 4.29% (active). Moreover, the results for the growth in the test on 786-0 renal and in the test on COLO 205 colon were 12.9% and 9.81% (active), respectively.

Consider `COc1ccc(Cn2cc3c(c2)-c2oncc2CC3)cc1OC`, for which the growth in the test on NCI-H23 lung is 16.9%; in the test with NCI-H226 lung, 31.4%; in the test with NCI-H322M lung it was 22.9%; in the test with HOP-92 NSCLC, 84.4%; with NCI-H522 lung, 20.5%; with A549/ATCC NSCLC it was 25.9%. For the same compound, the results for the growth in the test with 786-0 renal and in the test on COLO 205 colon were 22% and -18.2% (active), respectively.

Consider `COc1ccc(Cn2cc3c(c2-c2ccc(O)cc2)CCc2cnoc2-3)cc1`, for which the growth in the test on NCI-H23 lung is 20.5%; with NCI-H226 lung it was 24.1%; in the test on NCI-H322M lung, 18.8%; with HOP-92 NSCLC, 93.1%; in the test on NCI-H522 lung, 35.7%; in the test on A549/ATCC NSCLC it was 32.3%. The growth in the test on 786-0 renal is 28.9%.

As to `O=C(Nc1cccc2[nH]c(C(F)(F)F)nc12)c1ccc(F)cc1`, the growth with NCI-H23 lung was 83.7%; with NCI-H226 lung, 86.1%; with NCI-H322M lung, 101%; in the test on HOP-92 NSCLC, -9.1% (active); with NCI-H522 lung, 51.3%; in the test with A549/ATCC NSCLC it was 72.8%. For the same compound, the results for the growth in the test with 786-0 renal and in the test with COLO 205 colon were 91.9% and 95.1%, respectively.

As for `O=C1/C(=N\c2cc(=O)[nH]n2S(=O)(=O)c2ccccc2)Nc2ccccc21`, the growth with NCI-H23 lung was 107%; with NCI-H226 lung, 92.4%; in the test with NCI-H322M lung, 105%; in the test on HOP-92 NSCLC it was 89.6%; in the test on NCI-H522 lung, 96.7%; with A549/ATCC NSCLC, 111%. Moreover, the growth with 786-0 renal was 106%; in the test with COLO 205 colon, 114%.

As for `O=[N+]([O-])c1ccc(-c2ncc(-c3ccc(O)cc3O)[nH]2)cc1`, the growth in the test on NCI-H23 lung is 105%; in the test on NCI-H226 lung, 102%; in the test with NCI-H322M lung, 116%; in the test on NCI-H460 lung it was 109%; with HOP-92 NSCLC it was 88.5%; in the test with NCI-H522 lung, 124%. In addition, the figures for the growth in the test with A549/ATCC NSCLC and with COLO 205 colon were 44.9% and 112%, respectively.

For the compound `Cn1c2c(cc(S(=O)(=O)c3ccccc3)c1=O)CCc1c-2cnn1-c1ccc(Cl)cc1`, the growth was 69.7% with NCI-H23 lung; -14.8% (active) in the test with NCI-H226 lung; 38.9% in the test with NCI-H322M lung; 20.3% in the test with NCI-H460 lung; -34.2% (active) in the test on HOP-92 NSCLC; -11.3% (active) with NCI-H522 lung. In addition, the growth in the test with A549/ATCC NSCLC was 8.48% (active); in the test on COLO 205 colon it was 77.5%.

As to `COc1ccc2sc(-n3nc4nc5n(c(=O)c4c3N)-c3ccccc3Sc3ccccc3-5)nc2c1`, the growth is 79.2% in the test on NCI-H23 lung; 81.4% in the test on NCI-H226 lung; 75.4% with NCI-H322M lung; 74.1% in the test with HOP-92 NSCLC; 75.6% in the test on NCI-H522 lung; 68% in the test with A549/ATCC NSCLC. The growth in the test on 786-0 renal is 91.2%; with COLO 205 colon it was 64.7%.

Regarding `COC(=O)c1ccc2[nH]c(O)c(C(=Nc3ccc(N(C)C(=O)CN4CCN(C)CC4)cc3)c3ccc(OC)cc3)c2c1`, the growth was 28.1% in the test on NCI-H23 lung; 25.8% with NCI-H226 lung; 38% in the test on NCI-H322M lung; 38% in the test on HOP-92 NSCLC; 17.4% in the test on NCI-H522 lung; 16% with A549/ATCC NSCLC. The growth with 786-0 renal was 21.7%; with COLO 205 colon, 0.878% (active).
